In experiment [1] the target is Sphingosine kinase 1 (Homo sapiens) (UniProt Q9NYA1). Particulars: at 1 µM.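 Further: mean SPHK1 inhibition value reported from the GSK PKIS kinase panel screen.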
For experiment [2], the target named is T1, Sphingosine kinase 2 (Homo sapiens) (UniProt Q9NRA0).
T1 sequence (whole entry): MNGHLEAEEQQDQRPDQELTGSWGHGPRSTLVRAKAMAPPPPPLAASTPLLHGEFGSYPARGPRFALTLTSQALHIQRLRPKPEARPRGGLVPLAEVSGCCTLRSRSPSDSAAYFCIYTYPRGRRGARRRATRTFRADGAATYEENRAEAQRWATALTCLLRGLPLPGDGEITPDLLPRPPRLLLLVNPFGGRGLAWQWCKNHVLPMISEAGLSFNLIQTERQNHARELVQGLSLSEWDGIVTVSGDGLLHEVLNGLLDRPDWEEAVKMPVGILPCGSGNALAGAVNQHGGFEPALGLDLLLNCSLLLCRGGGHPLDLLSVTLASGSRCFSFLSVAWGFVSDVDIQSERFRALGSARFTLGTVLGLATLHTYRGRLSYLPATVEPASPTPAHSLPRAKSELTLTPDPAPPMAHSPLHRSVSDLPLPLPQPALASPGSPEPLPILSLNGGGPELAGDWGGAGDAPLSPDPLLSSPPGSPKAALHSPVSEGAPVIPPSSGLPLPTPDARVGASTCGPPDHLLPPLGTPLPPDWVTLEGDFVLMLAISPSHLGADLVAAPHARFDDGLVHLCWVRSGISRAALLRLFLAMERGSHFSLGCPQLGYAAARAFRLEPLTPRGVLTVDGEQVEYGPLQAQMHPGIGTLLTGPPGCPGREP
To be noted: at 0.1 µM.

Experiment [3] has as its target T1, Sphingosine kinase 2 (Homo sapiens). To be noted: at 1 µM.
Experiment [4] has as its target Casein kinase II subunit alpha (Homo sapiens) (UniProt P68400). To be noted: at 0.1 µM.
Experiment [5] shares this target. Particulars: at 1 µM.
Experiment [6] concerns the target T2, Inhibitor of nuclear factor kappa-B kinase subunit alpha (Homo sapiens) (UniProt O15111).
T2 sequence (whole entry): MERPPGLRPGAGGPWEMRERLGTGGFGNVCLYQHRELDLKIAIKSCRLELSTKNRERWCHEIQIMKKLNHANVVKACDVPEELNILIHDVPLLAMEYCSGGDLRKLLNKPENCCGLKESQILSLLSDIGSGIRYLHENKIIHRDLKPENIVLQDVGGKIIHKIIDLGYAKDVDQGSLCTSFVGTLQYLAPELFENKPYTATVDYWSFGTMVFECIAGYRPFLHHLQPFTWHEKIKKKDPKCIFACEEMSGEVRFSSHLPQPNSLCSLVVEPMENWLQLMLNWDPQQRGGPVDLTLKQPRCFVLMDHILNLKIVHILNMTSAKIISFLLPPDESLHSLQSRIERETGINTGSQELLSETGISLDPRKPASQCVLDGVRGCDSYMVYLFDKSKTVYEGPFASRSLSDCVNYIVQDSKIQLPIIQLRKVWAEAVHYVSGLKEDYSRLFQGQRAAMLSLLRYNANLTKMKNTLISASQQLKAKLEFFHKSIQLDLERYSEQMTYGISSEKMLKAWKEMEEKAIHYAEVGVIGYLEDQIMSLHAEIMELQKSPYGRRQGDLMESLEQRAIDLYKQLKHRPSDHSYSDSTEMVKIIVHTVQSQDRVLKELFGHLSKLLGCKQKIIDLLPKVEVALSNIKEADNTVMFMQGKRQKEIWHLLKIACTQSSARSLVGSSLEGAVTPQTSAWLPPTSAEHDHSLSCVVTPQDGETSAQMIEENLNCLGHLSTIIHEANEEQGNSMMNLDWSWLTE
Particulars: at 0.1 µM.

Experiment [7] concerns the target T2, Inhibitor of nuclear factor kappa-B kinase subunit alpha (Homo sapiens). Particulars: at 1 µM.
Experiment [8] addresses T3, Inhibitor of nuclear factor kappa-B kinase subunit beta (Homo sapiens) (UniProt O14920).
T3 sequence (whole entry): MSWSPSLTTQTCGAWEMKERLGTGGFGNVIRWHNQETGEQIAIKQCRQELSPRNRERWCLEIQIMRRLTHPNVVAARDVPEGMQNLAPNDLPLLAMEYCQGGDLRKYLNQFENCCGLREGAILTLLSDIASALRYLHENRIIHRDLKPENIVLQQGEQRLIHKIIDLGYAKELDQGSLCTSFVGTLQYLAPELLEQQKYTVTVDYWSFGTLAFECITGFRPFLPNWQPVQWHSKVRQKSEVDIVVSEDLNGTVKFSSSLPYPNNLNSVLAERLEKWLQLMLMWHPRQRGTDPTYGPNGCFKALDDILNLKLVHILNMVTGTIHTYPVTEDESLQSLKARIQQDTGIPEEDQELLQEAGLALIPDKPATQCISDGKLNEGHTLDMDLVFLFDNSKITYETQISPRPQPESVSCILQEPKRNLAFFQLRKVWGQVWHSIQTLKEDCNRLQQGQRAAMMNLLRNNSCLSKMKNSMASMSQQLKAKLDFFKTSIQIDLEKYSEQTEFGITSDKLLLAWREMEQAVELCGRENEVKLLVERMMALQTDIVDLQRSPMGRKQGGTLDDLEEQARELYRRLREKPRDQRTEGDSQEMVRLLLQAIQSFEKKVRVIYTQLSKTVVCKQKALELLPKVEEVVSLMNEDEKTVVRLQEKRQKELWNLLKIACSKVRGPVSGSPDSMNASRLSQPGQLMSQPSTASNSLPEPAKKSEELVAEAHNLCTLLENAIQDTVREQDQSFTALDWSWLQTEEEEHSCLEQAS
To be noted: at 0.1 µM.

Experiment [9] deals with T3, Inhibitor of nuclear factor kappa-B kinase subunit beta (Homo sapiens). To be noted: at 1 µM.
Experiment [10] addresses T4, Inhibitor of nuclear factor kappa-B kinase subunit epsilon (Homo sapiens) (UniProt Q14164).
T4 sequence (whole entry): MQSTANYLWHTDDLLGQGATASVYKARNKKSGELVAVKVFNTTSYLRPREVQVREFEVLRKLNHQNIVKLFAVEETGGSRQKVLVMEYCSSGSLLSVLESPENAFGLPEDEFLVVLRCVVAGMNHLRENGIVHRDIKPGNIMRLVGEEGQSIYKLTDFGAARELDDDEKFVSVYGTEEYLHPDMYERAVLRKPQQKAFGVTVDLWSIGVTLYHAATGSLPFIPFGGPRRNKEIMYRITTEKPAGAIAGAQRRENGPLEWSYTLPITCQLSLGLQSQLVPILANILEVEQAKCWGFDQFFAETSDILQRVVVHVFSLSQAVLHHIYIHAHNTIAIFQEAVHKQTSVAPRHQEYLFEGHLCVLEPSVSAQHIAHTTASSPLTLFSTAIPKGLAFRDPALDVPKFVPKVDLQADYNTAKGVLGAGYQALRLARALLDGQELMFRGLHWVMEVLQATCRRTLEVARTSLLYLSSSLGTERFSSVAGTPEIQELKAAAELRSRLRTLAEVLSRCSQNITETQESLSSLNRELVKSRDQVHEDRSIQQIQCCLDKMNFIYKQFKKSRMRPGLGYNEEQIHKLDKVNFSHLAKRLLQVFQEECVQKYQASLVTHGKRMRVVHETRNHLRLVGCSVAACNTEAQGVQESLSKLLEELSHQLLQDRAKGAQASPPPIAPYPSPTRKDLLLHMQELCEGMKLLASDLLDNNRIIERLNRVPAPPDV
Particulars: at 0.1 µM.

The target in experiment [11] is T4, Inhibitor of nuclear factor kappa-B kinase subunit epsilon (Homo sapiens). Particulars: at 1 µM.
Experiment [12] deals with T5, Serine/threonine-protein kinase Nek1 (Homo sapiens) (UniProt Q96PY6).
T5 sequence (whole entry): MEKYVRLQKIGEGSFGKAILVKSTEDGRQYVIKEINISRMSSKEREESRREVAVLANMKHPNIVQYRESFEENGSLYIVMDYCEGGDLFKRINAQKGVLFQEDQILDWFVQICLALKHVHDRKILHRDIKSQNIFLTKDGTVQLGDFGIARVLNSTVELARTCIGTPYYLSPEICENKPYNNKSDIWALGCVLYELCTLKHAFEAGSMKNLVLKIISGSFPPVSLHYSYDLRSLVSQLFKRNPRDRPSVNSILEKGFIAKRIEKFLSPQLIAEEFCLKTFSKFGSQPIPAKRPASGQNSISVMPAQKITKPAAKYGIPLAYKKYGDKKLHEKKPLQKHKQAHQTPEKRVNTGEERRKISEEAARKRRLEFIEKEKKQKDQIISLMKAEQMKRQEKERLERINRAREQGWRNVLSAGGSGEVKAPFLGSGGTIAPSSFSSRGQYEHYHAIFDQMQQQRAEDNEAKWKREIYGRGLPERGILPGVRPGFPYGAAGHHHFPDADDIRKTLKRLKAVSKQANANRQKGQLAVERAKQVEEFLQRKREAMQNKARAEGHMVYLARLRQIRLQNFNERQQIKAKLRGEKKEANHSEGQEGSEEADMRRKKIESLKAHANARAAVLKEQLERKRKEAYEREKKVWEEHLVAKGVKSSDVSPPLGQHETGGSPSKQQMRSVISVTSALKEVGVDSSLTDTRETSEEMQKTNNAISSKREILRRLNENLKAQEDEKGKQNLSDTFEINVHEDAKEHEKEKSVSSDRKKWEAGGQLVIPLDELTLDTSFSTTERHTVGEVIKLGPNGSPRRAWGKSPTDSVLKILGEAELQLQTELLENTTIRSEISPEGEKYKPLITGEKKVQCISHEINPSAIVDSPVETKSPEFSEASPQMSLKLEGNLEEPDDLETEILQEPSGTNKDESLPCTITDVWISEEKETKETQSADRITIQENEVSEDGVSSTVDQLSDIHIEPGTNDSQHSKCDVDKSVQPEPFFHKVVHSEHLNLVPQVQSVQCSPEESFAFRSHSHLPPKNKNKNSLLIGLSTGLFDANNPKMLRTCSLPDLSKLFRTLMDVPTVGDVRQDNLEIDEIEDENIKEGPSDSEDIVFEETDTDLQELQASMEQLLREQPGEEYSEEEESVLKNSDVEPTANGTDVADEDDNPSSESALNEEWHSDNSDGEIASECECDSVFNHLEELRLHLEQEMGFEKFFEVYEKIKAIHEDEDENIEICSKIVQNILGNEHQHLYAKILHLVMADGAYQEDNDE
Particulars: at 0.1 µM.

Experiment [13] deals with T5, Serine/threonine-protein kinase Nek1 (Homo sapiens). To be noted: at 1 µM.
For experiment [14], the target named is T6, Serine/threonine-protein kinase Nek2 (Homo sapiens) (UniProt P51955).
T6 sequence (whole entry): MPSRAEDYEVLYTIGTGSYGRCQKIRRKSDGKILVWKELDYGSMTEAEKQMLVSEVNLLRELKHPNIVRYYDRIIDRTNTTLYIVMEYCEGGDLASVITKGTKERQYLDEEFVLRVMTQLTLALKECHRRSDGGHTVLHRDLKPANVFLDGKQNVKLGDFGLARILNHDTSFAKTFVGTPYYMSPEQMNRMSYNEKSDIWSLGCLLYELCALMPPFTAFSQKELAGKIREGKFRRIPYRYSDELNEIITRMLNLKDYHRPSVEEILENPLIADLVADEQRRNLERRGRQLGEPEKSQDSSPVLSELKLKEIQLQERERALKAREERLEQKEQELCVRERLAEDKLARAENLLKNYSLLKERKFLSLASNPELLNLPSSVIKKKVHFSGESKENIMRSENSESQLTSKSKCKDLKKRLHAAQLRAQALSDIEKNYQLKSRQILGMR
To be noted: at 0.1 µM.

Experiment [15] has as its target T6, Serine/threonine-protein kinase Nek2 (Homo sapiens). Particulars: at 1 µM.
For experiment [16], the target named is Serine/threonine-protein kinase Nek6 (Homo sapiens) (UniProt Q9HC98). To be noted: at 0.1 µM.
Sequence of Serine/threonine-protein kinase Nek6 (Homo sapiens) (Q9HC98 whole entry): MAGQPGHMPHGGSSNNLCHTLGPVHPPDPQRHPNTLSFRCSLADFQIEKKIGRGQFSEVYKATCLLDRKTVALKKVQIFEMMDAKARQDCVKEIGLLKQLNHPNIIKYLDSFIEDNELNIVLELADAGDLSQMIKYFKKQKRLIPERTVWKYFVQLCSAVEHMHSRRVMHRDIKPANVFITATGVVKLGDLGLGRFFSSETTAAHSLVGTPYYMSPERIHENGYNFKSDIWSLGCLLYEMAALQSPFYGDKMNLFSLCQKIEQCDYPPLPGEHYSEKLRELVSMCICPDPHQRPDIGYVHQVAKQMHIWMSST
Experiment [17] shares this target. Particulars: at 1 µM.
Experiment [18] concerns the target Serine/threonine-protein kinase Nek7 (Homo sapiens) (UniProt Q8TDX7). Particulars: at 0.1 µM.
Experiment [19] shares this target. To be noted: at 1 µM.
Experiment [20] has as its target T7, Serine/threonine-protein kinase Nek9 (Homo sapiens) (UniProt Q8TD19).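 Further: reported value is the mean percent inhibition of NEK9.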
T7 sequence (whole entry): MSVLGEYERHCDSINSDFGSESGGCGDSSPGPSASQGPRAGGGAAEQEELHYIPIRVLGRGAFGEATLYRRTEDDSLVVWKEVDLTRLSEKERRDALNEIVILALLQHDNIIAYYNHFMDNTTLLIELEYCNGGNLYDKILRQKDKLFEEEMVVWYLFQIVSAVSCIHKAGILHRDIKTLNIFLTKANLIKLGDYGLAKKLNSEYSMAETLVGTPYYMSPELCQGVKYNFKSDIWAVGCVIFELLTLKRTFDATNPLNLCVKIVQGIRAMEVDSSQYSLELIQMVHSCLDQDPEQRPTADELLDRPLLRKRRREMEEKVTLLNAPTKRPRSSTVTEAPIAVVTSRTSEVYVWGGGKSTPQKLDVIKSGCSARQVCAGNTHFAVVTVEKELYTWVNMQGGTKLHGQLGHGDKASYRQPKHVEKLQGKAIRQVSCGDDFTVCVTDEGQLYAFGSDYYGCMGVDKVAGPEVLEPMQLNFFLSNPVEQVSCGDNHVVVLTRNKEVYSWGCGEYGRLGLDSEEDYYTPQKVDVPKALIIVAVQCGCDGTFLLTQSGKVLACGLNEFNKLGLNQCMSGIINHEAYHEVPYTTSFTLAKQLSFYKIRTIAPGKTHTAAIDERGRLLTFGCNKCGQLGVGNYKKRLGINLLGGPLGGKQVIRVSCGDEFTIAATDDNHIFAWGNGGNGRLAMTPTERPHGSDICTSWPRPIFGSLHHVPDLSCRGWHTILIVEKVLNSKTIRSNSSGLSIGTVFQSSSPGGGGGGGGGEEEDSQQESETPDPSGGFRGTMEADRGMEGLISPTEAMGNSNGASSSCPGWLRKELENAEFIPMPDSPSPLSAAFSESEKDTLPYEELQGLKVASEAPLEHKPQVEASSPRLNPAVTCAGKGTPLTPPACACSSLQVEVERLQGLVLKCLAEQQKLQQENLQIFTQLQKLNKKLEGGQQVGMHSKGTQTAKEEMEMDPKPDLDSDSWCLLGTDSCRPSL
To be noted: at 0.1 µM.

Sequence of Casein kinase II subunit alpha (Homo sapiens) (P68400 whole entry, looked up): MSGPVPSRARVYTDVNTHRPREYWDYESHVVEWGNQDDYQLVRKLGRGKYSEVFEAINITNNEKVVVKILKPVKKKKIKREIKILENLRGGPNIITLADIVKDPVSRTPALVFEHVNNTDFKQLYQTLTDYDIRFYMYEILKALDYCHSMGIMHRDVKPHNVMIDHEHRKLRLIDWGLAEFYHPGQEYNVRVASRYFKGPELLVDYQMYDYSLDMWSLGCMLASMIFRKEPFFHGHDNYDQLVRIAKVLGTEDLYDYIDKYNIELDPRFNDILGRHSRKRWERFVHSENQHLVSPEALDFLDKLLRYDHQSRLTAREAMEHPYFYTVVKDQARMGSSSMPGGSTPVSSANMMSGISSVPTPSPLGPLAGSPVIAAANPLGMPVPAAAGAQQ
Sequence of Serine/threonine-protein kinase Nek7 (Homo sapiens) (Q8TDX7 whole entry, looked up): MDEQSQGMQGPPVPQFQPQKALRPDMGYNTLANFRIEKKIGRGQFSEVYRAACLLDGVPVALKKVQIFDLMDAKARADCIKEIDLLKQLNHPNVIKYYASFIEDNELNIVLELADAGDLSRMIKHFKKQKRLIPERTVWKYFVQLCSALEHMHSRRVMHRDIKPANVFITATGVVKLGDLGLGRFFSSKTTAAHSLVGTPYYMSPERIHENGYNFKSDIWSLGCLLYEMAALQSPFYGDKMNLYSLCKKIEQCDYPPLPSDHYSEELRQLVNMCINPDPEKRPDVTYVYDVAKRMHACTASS
Sequence of Sphingosine kinase 1 (Homo sapiens) (Q9NYA1 whole entry): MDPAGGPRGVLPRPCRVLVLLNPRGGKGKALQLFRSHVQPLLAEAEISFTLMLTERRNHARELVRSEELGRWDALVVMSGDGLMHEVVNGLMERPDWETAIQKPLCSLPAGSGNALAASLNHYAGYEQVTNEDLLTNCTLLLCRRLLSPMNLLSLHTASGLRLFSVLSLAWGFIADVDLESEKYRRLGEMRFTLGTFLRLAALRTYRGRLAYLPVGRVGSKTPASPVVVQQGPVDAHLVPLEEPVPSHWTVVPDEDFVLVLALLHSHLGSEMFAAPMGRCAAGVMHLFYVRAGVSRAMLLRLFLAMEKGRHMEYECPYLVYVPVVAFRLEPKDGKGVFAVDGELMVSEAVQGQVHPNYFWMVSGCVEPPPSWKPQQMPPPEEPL

The inhibition is the drop in the measured response relative to a control, in per cent. Turning to `CN1CCC(n2cnc(-c3ccc(F)cc3)c2-c2ccnc(NCCO)n2)CC1`, the inhibition in [1] was -1.28%; in experiment [2] it was 0.37%; in [3], -1.92%; in experiment [4], 4.78%; in [5] it was 13.2%; in [6], 2.6%. In addition, the inhibition worked out at 6.82% in experiment [7]; 5.84% in experiment [8]; 6.36% in experiment [9]; 7.53% in [10]; 9.51% in [11]; 2.52% in experiment [12]. Moreover, the inhibition in [13] is 3.44%; in experiment [14], 5.2%; in experiment [15], 5.72%; in experiment [16], 3.54%; in [17], 5.15%; in experiment [18] it was 2.96%. For the same molecule, the inhibition in experiment [19] stood at 3.39%; in [20], 5.09%.
